# Assay outcomes from PubChem.
# In the library only some 7.2% were active in any assay of this set; here they are far more common.
# A1 inh – inhibitors of the anti-apoptotic protein A1, read as caspase activation | AID 2462 | caspase activation, % (test concentration not listed) | MEF A1-2A-BIM cells, Caspase-Glo 3/7 luminescence, 3 h; percent of clofoctol response, vehicle zero | 0.066% of 330,000 active;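 active means over half of replicate activation scores above 10%, or exactly half above 10 with the replicate mean above 10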
# VLA-4 inh – inhibition in a human VLA-4 binding assay. VLA-4 expressing cells, ligand binding flow cytometry. 0.2% of 330,000 active. inhibition, % (about 7 µM as worked out from the volumes in the protocol). P13612; in the data active means inhibition above about 50%
# ALR H2O2 inh – blocks human ALR sulfhydryl oxidase activity; P55789; purified ALR, DTT oxidation, H2O2 HRP-luminol luminescence; inhibition, % (concentration not given with the values); 3.8% of 290,000 active;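 active means mean replicate inhibition above about 79%, with every replicate also reaching it, limit read from the data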
# Target sequence (P55789 whole entry, looked up): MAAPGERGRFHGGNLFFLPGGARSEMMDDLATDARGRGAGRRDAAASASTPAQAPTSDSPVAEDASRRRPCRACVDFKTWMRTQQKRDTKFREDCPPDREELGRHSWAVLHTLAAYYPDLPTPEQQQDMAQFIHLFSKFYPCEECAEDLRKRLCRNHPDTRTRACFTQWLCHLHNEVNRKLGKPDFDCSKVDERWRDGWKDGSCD
# AHR activator – activators of human aryl hydrocarbon receptor | P35869 | AHR-responsive luciferase reporter cells, luminescence | activation, % at 5 µM | 2.5% of 320,000 active | AID 2796; in the data active means activation above about 47%;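 further: 0% = vehicle wells and 100% = reference agonist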
# Efflux pump inh – antifungal efflux pump inhibition, Nile Red retention; S. cerevisiae Candida pump triplex; inhibition, % at 10 µM; 0.44% of 330,000 active;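 active means plate passing quality check with inhibition over a set limit, or well fluorescence over plate mean plus 4 SD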;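 further: Nile Red retained in pooled yeast measured as flow cytometry median fluorescence; 0% = buffer negative control and 100% = Enniatin B positive control; higher means more Nile Red kept so more efflux inhibition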
# Mot1-301 SUMO – SUMOylation pathway inhibition by Mot1-301 growth rescue | growth rescue, % at 18.8 µM | AID 2716 | S. cerevisiae Mot1-301 growth rescue, ATP luminescence, 38.5C; percent above DMSO median, 100 means doubled | 1% of 320,000 active;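 active means every valid replicate shows activation above 250% relative to neutral control wells; inactive means the rest, any valid replicate at or below 250%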;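 further: OY570 slx delta 5 strain wells were the positive control but not used for scaling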
# The depositor's hits bear a star; · = no result shown.
SMILES,A1 inh,VLA-4 inh,ALR H2O2 inh,AHR activator,Efflux pump inh,Mot1-301 SUMO
O=C(COC(=O)CCSc1ccc(Cl)cc1)NCc1ccco1,-1,11,4,-2,0,0
CCOc1cc(/C=C2\NC(=S)N(C)C2=O)ccc1OCc1ccc(C(=O)O)cc1,0,1,89*,1,0,26
CCCc1nc2ccccc2c(=O)n1/N=C/c1ccc(O)cc1O,1,10,4,6,0,6
Cc1ccc(NC(=O)Nc2ccc3c(c2)OCO3)c(Br)c1,1,18,-8,20,0,11
CCOC(=O)N1CCN(C(=O)CSc2nc3c([nH]c4ccccc43)c(=O)n2C)CC1,0,-2,·,51*,0,-9
COc1ccc(C2N(c3cc(Cl)ccc3OC)C(=O)C3CCCN32)cc1OC (stereo not given),0,-9,-10,-1,0,-17
Cc1ccc(OCC(=O)O/N=C(\N)Cc2ccc(Cl)cc2)cc1,0,-7,-2,1,0,-14
CCOc1ccccc1N(C)S(=O)(=O)c1ccc2c(c1)CC(C)N2C(=O)C1CC1 (stereo not given),-1,-13,-1,6,0,156
Cc1ccc2nc(NC(=O)CSc3nncc(=O)n3N)sc2c1,-5,-13,99*,11,0,6
C#CCOCCOCCOCCNc1nc(N2CCN(C(=O)[C@H](CCCCN)n3cc(CCCC)nn3)CC2)nc(N2CCN(C(=O)[C@H](CCCCN)n3cc(CCC(=O)O)nn3)CC2)n1,3,21,-4,0,0,14
CC(=O)N1CCN(S(=O)(=O)c2cccc(C(=O)Nc3ccccc3N3CCCC3)c2)CC1,1,12,97*,-1,0,10
Cc1cc(NS(=O)(=O)c2ccc(NC(=O)c3ccc(Cl)cc3[N+](=O)[O-])cc2)no1,0,16,-9,-1,0,-8
O=C(CCn1c(=S)[nH]c2ccccc2c1=O)N1CCOCC1,0,-3,85*,0,0,-6
CC1CCC2(CC1)NC(=S)N(C(C)(C)C)N2 (stereo not given),0,11,3,-2,0,-3
CN(C)S(=O)(=O)c1cccc(NC(=O)CSc2nnnn2-c2ccccc2)c1,0,-3,·,3,0,2
CN(CC(=O)Nc1ccc(F)c(F)c1F)C(=O)C1CCC1,-1,14,-1,3,0,-1
CCc1ccc(CNC(=O)CN2C(=O)COc3ccccc32)cc1,-2,-3,-6,0,0,-5
CC(=O)NC(Cc1ccccc1F)C(=O)NC1CCN(C(=O)Nc2ccc(C)cc2)CC1 (stereo not given),0,2,·,0,0,29
CCN1CCCc2cc(CN(CCN3CCOCC3)C(=S)Nc3cccc(C)c3)ccc21,0,9,95*,2,0,260
O=C(NC(=S)N(Cc1ccccc1)c1ccccn1)C1CCCCC1,-1,1,99*,0,0,4
NCCc1nnc(SCC(=O)Nc2cccc(Cl)c2)o1,0,5,99*,2,0,7
Cc1[nH]c2ccccc2c1N=Nc1ccc(F)cc1,0,-5,98*,67*,0,93
O=c1oc2ccccc2cc1-c1csc(NN=C2CCCCC2)n1,-2,9,87*,5,0,29
CCOC(=O)C1=CN(Cc2cccc(Br)c2)S(=O)(=O)NC1C (stereo not given),·,·,·,·,0,·
CCN(CC)C(=O)CSc1nc2ccc(NC(=O)CSc3nnc(N)s3)cc2s1,2,6,-10,5,0,-10
SMILES,A1 inh,VLA-4 inh,ALR H2O2 inh,AHR activator,Efflux pump inh,Mot1-301 SUMO
COc1ccccc1C(=O)Nc1ccc(Oc2ncnc3sc(-c4ccccc4)cc23)cc1,-1,27,4,80*,0,99
CN=c1scc(C)n1/N=C/c1ccc2c(c1)OCO2,-7,-1,98*,-11,0,-8
CCN1C(=S)SC(=O)C1=C1C=C(C)N(Cc2ccco2)C(C)=C1,-4,0,99*,-2,0,-7
Cc1ccc(-c2nc(CS(=O)(=O)CC(=O)NCCN3CCCC3)c(C)o2)cc1,0,3,-2,3,0,234
CCc1cc(SC#N)cc(CC)c1NC(=O)CCl,0,-11,99*,8,0,-3
COC(=O)C1=C(C(=O)OC)[C@@H]2N(C)c3ccccc3[C@@]23C[C@@H](C(=O)OC)N=C3N1,-1,-2,11,0,0,-4
Cc1cc(C)cc(-n2cccc2/C=C2/C(=N)N3C(=NC2=O)SN=C3S(C)(=O)=O)c1,2,-1,88*,0,0,-8
CCOc1ccccc1OCCCC(=O)NNC(=O)c1ccc(F)cc1,·,14,·,4,0,·
O=S(=O)(c1ccc(Cl)cc1)c1cc(O)ccc1O,0,16,99*,-3,0,11
Cc1ccc2nsnc2c1S(=O)(=O)N1CCOCC1,0,-8,98*,-2,0,0
Cc1ccc(S(=O)(=O)NCC(=O)OCC(=O)NC2CCCCC2)cc1,-1,20,0,0,0,-8
O=C(Nc1ccc(Cl)c(Cl)c1)Nc1ccon1,-1,-4,-7,71*,6.5*,4
O=c1[nH]c(C2CCN(S(=O)(=O)/C=C/c3ccccc3)CC2)nc2c1nnn2Cc1ccccc1,0,-5,6,-3,0,-3
C/C(=N\NS(=O)(=O)c1ccc(C)cc1)c1ccc(C)s1,-1,-8,-3,0,0,12
CCCCCn1c(=N)n(CC(O)COc2ccccc2OC)c2ccccc21 (stereo not given),0,-15,-12,49*,0,-25
O=C(CN1CC[n+]2c(-c3cccs3)csc21)c1ccc(Br)cc1,0,5,98*,0,0,210
CCOCCn1c2ccccc2c2nc3ccccc3nc21,-1,-3,0,38,0,-24
N#C/C(=C\c1ccc(Cl)s1)C(=O)N1CCN(c2ccccc2)CC1,1,-13,68,0,-1,41
Cc1ccccc1OCC(=O)N/N=C1\CCOc2c(C)cccc21,-1,13,-12,1,0,10
CCn1cc(Cl)c(C(=O)Nc2ccccc2C(N)=O)n1,-1,19,4,54*,0,·
COCc1nnc(NC(=O)c2sc3ccccc3c2Cl)s1,-4,25,23,1,0,-1
COc1cccc(NC(=O)c2ccccc2NC(=O)c2ccncc2)c1,0,-20,-3,55*,0,-3
NC(=O)c1cc([N+](=O)[O-])c(Cl)cc1NCc1cccnc1,-1,22,-9,58*,0,-9
C=CCn1c(=S)[nH]c2sc3c(c2c1=O)CCCC3,0,4,49,22,0,-17
O=C1OC(Cc2ccccn2)C(=O)C1=C1SCCS1 (stereo not given),2,24,-4,60*,0,7
